Laboratory results as given in PubChem BioAssay (NCI).
About 79,000 compounds went through this panel and 15% of them were active in at least one assay; those are over-represented in the sample as a whole. A number with no mark means an inactive call. Rule as the data show it: active = growth inhibition above about 70%; inactive = the rest.

assay: NCI Yeast Anticancer Drug Screen. Data for the rad50 strain (AID 155);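 also: 0% = growth of vehicle-only cultures of the same strain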; conditions: S. cerevisiae rad50 strain growth inhibition; at 50.0 µM; active compounds read high
Method: Growth inhibition of yeast strains with defined genetic alterations is measured as a screen for potential anti-cancer activity. Selected strains with alterations in DNA damage repair or cell cycle control were exposed to compounds and growth inhibition was measured relative to vehicle treated controls. The strain used in this assay is rad50

| Compound | growth inhibition [%] |
| --- | --- |
| N#Cc1c(-c2ccccc2)cc(-c2cccs2)c(C#N)c1N | 4.35 |
| Cc1ccc(CCS(=O)(=O)N=[N+]=[N-])cc1 | 1.45 |
| O=P(OCCCl)(OCCCl)C(c1ccccc1)(c1ccccc1)c1ccccc1 | 63.4 |
| COc1ccc(C2OC3=Nc4ccccc4NC3C2=O)cc1OC (stereo not given) | 11 |
| CSC1=Nc2cc3c(cc2C(=O)N2C[C@H](O)CC12)OCO3 (stereo not given in full) | -20.9 |
| O=S1(=O)C=C(N2CCCCC2)c2ccccc21 | 2.65 |
| CC(=O)CC(=O)NCc1ccccc1 | 10.7 |
| CC(C)=CCNc1nc(Cl)nc2nc[nH]c12 | -28.1 |
| COC(=O)/C=C(\S/C=C(/c1ccccc1)N1CCn2c(C(=O)c3ccccc3)c(C(=O)OC)c(C(=O)OC)c21)C(=O)OC | 27.4 |
| C=CC(=O)OCCC#N | 9 |
| CC(=O)Nc1nc(Cl)c2ncn(C3CCCO3)c2n1 (stereo not given) | -13 |
| COc1ccc2cc1Oc1ccc(cc1)CC1=NCCc3cc(OC)c(OC)c(c31)Oc1cc3c(cc1OC)CCN(C)C3C2 (stereo not given) | -8.75 |
| Nc1nc(N)nc(-c2ccccc2NS(=O)(=O)c2ccc([N+](=O)[O-])cc2)n1 | 1.6 |
| O=C(/C(=C/c1ccc(Cl)cc1)c1ccccc1)c1ccccc1 | 9.2 |
| CCC1(O)C(=O)c2ccccc2N(c2ccccc2)C1=O (stereo not given) | 9.05 |
| CCCC1(C)COC(/C=C/c2ccccc2)OC1 (stereo not given) | 6.85 |
| O=c1c2ccccc2[nH]c2ccc(O)cc12 | 1.45 |
| COc1cc2c(cc1OC)[C@H]1C(COC(=O)c3ccccc3)CSC(=Nc3ccccc3)N1CC2 (stereo not given in full) | 21.9 |
| N#Cc1nc(Nc2ccc([N+](=O)[O-])cc2)sc1N | 55.1 |
| COc1ccc(C(C#N)C(=O)C(=O)Nc2ccc(Cl)cc2C)cc1OC (stereo not given) | -19.9 |

| Compound | growth inhibition [%] |
| --- | --- |
| S=C1NC(c2ccccc2)Nc2ccccc21 (stereo not given) | 6.5 |
| O=S(=O)(O)c1ccc[n+]([O-])c1 | 5.7 |
| CCOC(=O)CCC(C#N)C(=O)OCC (stereo not given) | 0.45 |
| Cc1cccc(C)c1NC(=O)CCC/C(CC(=O)c1ccc(F)cc1)=N\NC(=O)C(=O)NN | 20.2 |
| C=CCOC(=O)c1c(Cl)c(Cl)c(Cl)c(Cl)c1C(=O)O | 18.4 |
| CCOC(=O)c1cnc2[nH]ccn2c1=O | -26.9 |
| CCCCOC(=O)NCNC(=O)OCCCC | 23.2 |
| FC1(F)SC2c3ccccc3CC2C1(F)F (stereo not given) | 20.4 |
| C=CCOC(=O)CCCCC(=O)OCC=C | 3.1 |
| COC(=O)C1CCCN1C(c1ccccc1)(c1ccccc1)c1ccccc1 (stereo not given) | -9.45 |
| CC(C)N1C(=O)c2ccccc2C1=O | 26.8 |
| COc1ccc2c(c1)CCC1=C2CCC(C(=O)O)C1(C)C(=O)O (stereo not given) | 1.9 |
| CCCCOc1ccc(Nc2c(C(=O)OCC)cnc3cc4c(cc23)OCO4)cc1 | -3.3 |
| COC(=O)C1C(C)(C(=O)OC)N=NC1(c1ccccc1)c1ccccc1 (stereo not given) | 7.85 |
| Nc1nc2c(ncn2C2C=CC(CO)C2)c(=O)[nH]1 (stereo not given) | 7.6 |
| CCC(CCC(C)C)(SCC(N)=O)C(=O)O (stereo not given) | -4.75 |
| NC(=O)CCC(NS(=O)(=O)c1ccc(NC(=O)c2ccccc2)cc1)C(=O)O (stereo not given) | 4 |
| OC1CC2CCCCC2CC1c1ccccc1 (stereo not given) | 14.1 |
| CC1(C)COC(c2ccc(Cl)cc2)OC1 | 16.6 |
| CC(=O)[O-].Cc1ccnc(NS(=O)(=O)c2ccc(N=Cc3ccccc3[O-])cc2)n1.Cc1ccnc(NS(=O)(=O)c2ccc(N=Cc3ccccc3[O-])cc2)n1.[Cu+2] | 9 |
